In PubChem BioAssay:
Inconclusive results are not listed. Calls of active or inactive are those of the source. Unless noted, cut-off not given; nearly all actives show AC50 up to about 37 µM.

Experiment: growth inhibition of DIPG glioma cells, dose response, cell-based, SU-DIPG-XVII, MIPE5.0, CellTiter-Glo, qHTS (AID 1347060; cut-off not given, nearly all actives have AC50 up to about 26 µM;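 on AC50: cells exposed to compound for 48 hours before viability readout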)
Conditions: SU-DIPG-XVII viability, CellTiter-Glo ATP luminescence

Structure (SMILES) | AC50 | outcome
CNC(=O)[C@H]1O[C@@H](n2cnc3c(NCc4cccc(I)c4)nc(Cl)nc32)[C@H](O)[C@@H]1O | 18.6 µM (active) | 
COc1cc(SC)ccc1C(=O)N1CCC(Cc2ccccc2)CC1 |  | inactive
CC(C)N(CCC(=O)c1ccc2ccccc2c1)Cc1ccccc1 | 7.42 µM (active) | 
COc1cc2c(cc1O)CC[C@@H]1[C@@H]2CC[C@]2(C)[C@@H](O)CC[C@@H]12 | 1.32 µM (active) | 

Experiment: growth inhibition of DIPG glioma cells, dose response, cell-based, SU-DIPG-XIII, MIPE4.0, CellTiter-Glo, qHTS (AID 1347061);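 further: cells exposed to compound for 48 hours before readout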
Conditions: SU-DIPG-XIII viability, CellTiter-Glo ATP luminescence

Structure (SMILES) | outcome | AC50
O=C(/C=C/c1c(C(=O)O)[nH]c2cc(Cl)cc(Cl)c12)Nc1ccccc1 | inactive | 
N#C/C(=C(/N)Sc1ccc(N)cc1)c1ccccc1C(F)(F)F |  | 18.7 µM (active)
COc1ccc(-c2oc3cc(OC)ccc3c2C(=O)c2ccc(C#N)cc2)cc1 | inactive | 
Oc1cc(O)cc(/C=C/c2ccc(O)c(O)c2)c1 | inactive | 
FC(F)(F)c1ccc(/C=C/c2nc(COc3ccc(CCCCn4ccnn4)cc3)co2)cc1 | inactive | 
C[C@@H](N)C1CCC(C(=O)Nc2ccncc2)CC1 (some centres not stated) | inactive | 
Cc1cccc(C#Cc2ccccc2)n1 | inactive | 
Nc1ncnc2c1ncn2[C@@H]1O[C@H](CO)C[C@H]1O | inactive | 
COc1ccc(Nc2nccc(NCCO)n2)cc1 | inactive | 
CC(C)(C)/[N+]([O-])=C/c1ccc(S(=O)(=O)O)cc1S(=O)(=O)O | inactive | 
CC(C)c1onc(-c2c(Cl)cccc2Cl)c1COc1ccc(/C=C/c2cccc(C(=O)O)c2)c(Cl)c1 | inactive | 
Cc1ccccc1C(=O)c1ccc(Nc2ccc(Br)cc2N)cc1Cl | inactive | 
CCOC(=O)C(C)Oc1cccc2c(=O)n(CC(=O)Nc3ccc4c(c3)OCCO4)ccc12 (configuration not stated) | inactive | 
